The text below walks through data of PubChem BioAssay AID1053205 (Broad Institute, 2014).

Entries with a potency or affinity are not part of this list. Records with an inconclusive call do not appear. Unmarked numbers belong to inactive results.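 The calls were made as follows: active = compounds lowering the FRET ratio whose fitted half-maximal concentration is at most twice their top tested dose; inconclusive = flat partial drop between 30 and 70 percent, or bad fit; inactive = the rest.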

In the experiment the target is Voltage-dependent L-type calcium channel subunit alpha-1D (Homo sapiens) (UniProt Q01668). In words: disruptors of CaV1.3 IQ/ICDI domain association – cell-based, HEK293, YFP-IQ/CFP-ICDI FRET, cherry-picks, dose response (AID 1053205).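 Also: 0% = median of neutral control wells and -100% = median of positive control wells.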 The conditions noted are these: HEK293 YFP-IQ/CFP-ICDI FRET ratio, 10 min; series mostly up to 35 µM; FRET change, negative = inhibition: at the top concentration.
Chain of Voltage-dependent L-type calcium channel subunit alpha-1D (Homo sapiens) (Q01668 whole entry, looked up, the tested form may be a part): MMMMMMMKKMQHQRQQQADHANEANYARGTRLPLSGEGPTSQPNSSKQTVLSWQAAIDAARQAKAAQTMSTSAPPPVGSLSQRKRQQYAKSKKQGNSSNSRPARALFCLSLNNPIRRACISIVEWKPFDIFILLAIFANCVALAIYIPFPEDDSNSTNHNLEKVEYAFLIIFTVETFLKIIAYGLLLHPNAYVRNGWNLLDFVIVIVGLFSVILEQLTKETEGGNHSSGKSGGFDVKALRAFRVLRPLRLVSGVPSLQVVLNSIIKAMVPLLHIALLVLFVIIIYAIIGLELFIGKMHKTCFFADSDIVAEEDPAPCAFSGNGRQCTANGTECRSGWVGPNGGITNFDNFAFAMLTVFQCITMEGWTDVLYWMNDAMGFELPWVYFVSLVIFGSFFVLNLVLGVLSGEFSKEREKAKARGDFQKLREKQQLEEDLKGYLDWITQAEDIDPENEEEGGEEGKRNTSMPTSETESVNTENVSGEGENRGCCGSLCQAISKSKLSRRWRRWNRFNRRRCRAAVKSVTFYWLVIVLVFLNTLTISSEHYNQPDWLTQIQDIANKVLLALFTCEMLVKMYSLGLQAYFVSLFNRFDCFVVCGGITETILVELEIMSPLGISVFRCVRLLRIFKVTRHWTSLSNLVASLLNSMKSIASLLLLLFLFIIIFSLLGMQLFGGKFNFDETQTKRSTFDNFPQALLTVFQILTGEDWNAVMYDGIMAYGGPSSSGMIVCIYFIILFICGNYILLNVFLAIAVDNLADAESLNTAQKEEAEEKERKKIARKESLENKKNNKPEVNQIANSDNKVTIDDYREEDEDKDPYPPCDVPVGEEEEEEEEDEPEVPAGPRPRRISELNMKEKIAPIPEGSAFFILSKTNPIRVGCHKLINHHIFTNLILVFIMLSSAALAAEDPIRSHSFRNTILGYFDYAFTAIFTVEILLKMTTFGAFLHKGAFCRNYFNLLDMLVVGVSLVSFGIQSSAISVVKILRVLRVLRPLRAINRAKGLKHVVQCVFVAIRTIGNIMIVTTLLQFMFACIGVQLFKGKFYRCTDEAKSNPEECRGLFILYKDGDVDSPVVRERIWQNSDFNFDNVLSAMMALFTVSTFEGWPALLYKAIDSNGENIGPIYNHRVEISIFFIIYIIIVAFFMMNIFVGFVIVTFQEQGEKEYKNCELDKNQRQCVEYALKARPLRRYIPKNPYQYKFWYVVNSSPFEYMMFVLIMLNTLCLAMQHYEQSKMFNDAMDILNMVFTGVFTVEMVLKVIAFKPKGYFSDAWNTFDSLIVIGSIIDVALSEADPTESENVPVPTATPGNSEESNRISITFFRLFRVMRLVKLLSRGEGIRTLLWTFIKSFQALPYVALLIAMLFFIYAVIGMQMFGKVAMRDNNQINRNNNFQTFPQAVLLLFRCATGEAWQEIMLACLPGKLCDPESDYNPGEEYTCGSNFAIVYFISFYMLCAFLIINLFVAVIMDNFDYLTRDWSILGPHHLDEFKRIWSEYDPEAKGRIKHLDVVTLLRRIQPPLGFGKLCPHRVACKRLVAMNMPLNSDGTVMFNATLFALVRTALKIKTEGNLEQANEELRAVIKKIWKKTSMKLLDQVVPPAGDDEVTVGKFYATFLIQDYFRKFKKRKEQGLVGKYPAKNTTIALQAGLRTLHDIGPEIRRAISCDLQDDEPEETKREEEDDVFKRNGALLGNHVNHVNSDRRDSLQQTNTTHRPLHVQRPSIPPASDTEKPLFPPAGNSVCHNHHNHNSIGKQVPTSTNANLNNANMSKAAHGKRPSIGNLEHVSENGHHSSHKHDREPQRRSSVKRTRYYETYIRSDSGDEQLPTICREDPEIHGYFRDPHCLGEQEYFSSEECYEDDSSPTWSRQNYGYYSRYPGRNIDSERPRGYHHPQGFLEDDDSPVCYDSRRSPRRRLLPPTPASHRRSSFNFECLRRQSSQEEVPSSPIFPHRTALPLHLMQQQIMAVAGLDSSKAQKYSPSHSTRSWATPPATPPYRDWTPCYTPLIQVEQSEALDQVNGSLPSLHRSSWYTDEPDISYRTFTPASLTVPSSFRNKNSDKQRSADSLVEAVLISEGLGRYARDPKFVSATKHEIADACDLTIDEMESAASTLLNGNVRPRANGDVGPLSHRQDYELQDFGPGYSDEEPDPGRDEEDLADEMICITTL
For the compound `CN1CCN(c2nc3ccccn3c(=O)c2/C=C(\C#N)S(=O)(=O)c2ccccc2)CC1`, the “FRET change, negative = inhibition” value was 37.4%.
Take `N#C/C(=C\c1ccc(N2CCOCC2)o1)C(=O)NCCc1ccccc1`: the FRET change, negative = inhibition was 166% [at 8 µM].
For `Cc1oc(/N=C/c2ccc(O)cc2O)c(C#N)c1C` the value was -2.04%; for `Clc1cccc(CN2CCN(Cc3nc(CCc4ccccc4)no3)CC2)c1`, -34.4%; for `CC(=O)Nc1cccc(-c2ccnc3c2CC(C(=O)NCc2cccc(Cl)c2)O3)c1` (stereo unspecified), 10.8%.
The same measure for `CN(C)CCOCCOc1ccc(Cl)c2ccccc12`: 8.55%; for `COc1cc(/C=C(\C#N)C(=O)NC(C)C)cc(Cl)c1O`: -16.2%; for `Clc1ccccc1C1=CC(c2ccco2)n2ncnc2N1` (stereo unspecified): 193% [at 16 µM].
In the case of `Cc1c(C=O)c2ccccn2c1C(=O)c1cccs1`, the “FRET change, negative = inhibition” value was 28.8%.
For `CNC(=O)c1ccc(NC(=O)c2cccc(C(F)(F)F)c2)cc1` the value was 7.58%; for `CCOC(=O)c1cc2c(=O)n3cccc(C)c3nc2n(CC(C)C)c1=NC(=O)c1ccco1`, 159% [at 8 µM]; for `Cc1ccc(O)c(NC(=S)NC(=O)COc2ccc(Br)cc2)c1`, -15.2%.
For the compound `COC(=O)C1=CN(Cc2ccc(OC)c(OC)c2)C=C(C(=O)OC)C1c1cccc(F)c1`, the “FRET change, negative = inhibition” value was 106%.
For `Cc1ccc(S(=O)(=O)CCC(=O)OCC(=O)Nc2cccc(S(=O)(=O)N3CCCCC3)c2)cc1` the value was 32.2%; for `O=C(O)C1=CC[C@@H](c2ccc(Cl)cc2)N(S(=O)(=O)c2ccc(Cl)cc2)[C@H]1c1ccc(F)cc1`, 4.82%; for `CCOc1ccc(C2C(C#N)=C(N)Oc3cc(O)ccc32)cc1OCC` (stereo unspecified), 102%.
For `Cc1cccc2sc(NNC(=O)c3ccc(S(=O)(=O)N4CCCC(C)C4)cc3)nc12` (stereo unspecified) the value was -1.05%.
`Cc1c(Nc2c3ccccc3nc3ccccc23)c(=O)n(-c2ccccc2)n1C`: the “FRET change, negative = inhibition” value was 8.67%.
For `Cc1ccc2nc3c(cc(C(N)=S)c(=N)n3CCCOC(C)C)c(=O)n2c1` the value was 380%.
Consider `Cn1nc(-c2ccc(Cl)cc2)c2cc(C(=O)N3CCN(c4ccccc4)CC3)sc21`, for which the “FRET change, negative = inhibition” value is 11.8%.
In the case of `O=[N+]([O-])c1cccc(-c2n[nH]c(=S)n2-c2ccc(Br)cc2)c1`, the “FRET change, negative = inhibition” value was -27.8%.
For `CCc1cccc(OC2OC(CO)C(O)C(O)C2NC(C)=O)c1` (stereo unspecified) the value was 7.33%; for `Nc1cccc2c1C(=O)N(c1ccccc1)C2=O`, 468%.
Consider `CCN(c1ccccc1)S(=O)(=O)c1ccc(OC)c(NC(=O)CN(C)C)c1`, for which the “FRET change, negative = inhibition” value was 10.1%.
The same measure for `COCCCOc1cc(NCc2ccccc2)c2ncn(C(C)C)c2c1`: 9.32%.
The same measure for `CSC1=NSC2=NC(=O)/C(=C/c3coc4ccc(O)cc4c3=O)C(=N)N12`: 380%; for `COc1ccc(Br)c(Cn2c(C)c(C(=O)NCc3ccc4c(c3)OCCO4)sc2=O)c1`: 3.45%.
As for `CN1CCc2c(sc(NC(=O)C3CCCCC3)c2C(N)=O)C1`, the “FRET change, negative = inhibition” value is 154%.
On to `O=C(NCc1nnnn1-c1ccc(Cl)cc1)C1CC(=O)N(c2ccc(F)cc2)C1` (stereo unspecified), for which the “FRET change, negative = inhibition” value is -0.771%.
`CCCOc1ccc(NC(=O)c2c(-c3ccccc3)noc2C)cc1`: the “FRET change, negative = inhibition” value was 8.7%.
The same measure for `COc1ccc(-[n+]2c(C)cc(/C=C3\Sc4ccccc4N3C)cc2C)cc1`: 182%; for `CCN(CC)c1ccc2cc(S(=O)(=O)c3ccc(Cl)cc3)c(=O)oc2c1`: 423% [at 16 µM]; for `Cc1oc(/N=C/c2ccc(F)cc2)c(C#N)c1C`: 8.86%.
`COc1ccc(C(=O)Oc2cc(N)n(S(=O)(=O)c3ccccc3)n2)cc1`: the “FRET change, negative = inhibition” value was 0.324%.
The same measure for `O=C(NNc1cc(N2CCCC2)nc(N2CCCC2)n1)c1ccc([N+](=O)[O-])cc1`: -22.5%.
For `O=C(c1cccc(Cl)c1)N1CCC(=O)N(C(COCc2ccccc2)Cc2ccccc2)CC1` (stereo unspecified) the value was 5.96%.
